PubChem BioAssay AID743446 (Broad Institute, 2014)
Measured potencies and affinities stand elsewhere. Unmarked numbers belong to inactive results. How the calls were made is not given here.

Experiment: HEK293 cell cytotoxicity, dose response, cytotoxicity control, plate reader, cherry-picked samples (AID 743446)
Details: stronger effect = lower value; at 26 µM unless noted

| Structure (SMILES) | max activity |
| --- | --- |
| O=C(c1cc(-c2ccc(Cl)cc2Cl)on1)N1CCCC1 | 9.97% [at 0.8 µM] |
| O=C(CSc1nc2ccccc2[nH]1)Nc1nc(-c2cccc(Br)c2)cs1 | 46.2% [at 1.6 µM] |
| COc1ccccc1C=NNC(=O)c1ccncc1 | 20.7% |
| C[C@@H]1CN([C@@H](C)CO)C(=O)c2cc(NS(C)(=O)=O)ccc2O[C@@H](C)CCCCO[C@@H]1CN(C)Cc1ccc(C(F)(F)F)cc1 | -12.9% [at 0.1 µM] |
| COc1ccc(S(=O)(=O)N(C)C[C@@H]2OCc3cnnn3CCCC(=O)N([C@@H](C)CO)C[C@H]2C)cc1 | 0% [setting not given] |
| CCc1nnc2cccc(Cl)n12 | -9.24% [at 1.6 µM] |
| C[C@H](CO)N1C[C@H](C)[C@H](CN(C)C(=O)Nc2cccc3ccccc23)OCCCC[C@H](C)Oc2ccc(NC(=O)C3CCCCC3)cc2C1=O | 31.6% [at 12 µM] |
| O=C(COC(=O)c1ccccc1C(=O)c1ccc(Cl)c([N+](=O)[O-])c1)NC1CC1 | 8.38% [at 6 µM] |
| Cn1nnnc1SCC(=O)N1CCN(C(=O)c2ccco2)CC1 | -12.8% [at 0.05 µM] |
| Cc1cc(C)c(C)c(S(=O)(=O)N2CCN(c3ncnc4ccccc34)CC2)c1C | 62% [at 1.6 µM] |
| CN(C)c1ccc(NC(=O)c2cnsn2)cc1 | -9.61% [at 12 µM] |
| Cc1ccc(-c2nc(-c3ccncc3)no2)c(Cl)c1 | 10% [at 1.6 µM] |
